3CLpro inhibitor = SARS-CoV 3CLpro protease inhibition | recombinant SARS-CoV 3CLpro, quenched FRET peptide cleavage | inhibition, % at 6 µM | 290,000 tested, 0.14% active; in the data active means inhibition above about 12%
MazF activator = increases E. coli MazEF RNase cleavage of RNA. activation, % at 20 µM. P0AE70. 350,000 tested, 0.32% active. FAM/BHQ RNA-DNA oligo cleavage fluorescence, 5 h; in the data active means activation above about 50%
Target sequence (P0AE70 whole entry, looked up): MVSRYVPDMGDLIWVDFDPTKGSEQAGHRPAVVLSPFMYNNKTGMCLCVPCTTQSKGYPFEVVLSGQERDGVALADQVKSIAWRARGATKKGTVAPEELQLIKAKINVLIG
SSB-PriA inh = blocks PriA binding to SSB C-terminal tail | 430,000 tested, 0.6% active | inhibition, % at 33 µM | AlphaScreen SSBct-PriA binding, biotinylated peptide; in the data active means inhibition mostly above about 37%, no sharp cut-off; inactive means mostly below about 20%;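 further: plate controls were negative control peptide for no effect and reference peptide for full effect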
Y pestis TopoI = Y. pestis Topo-I inhibition via cleavage products. 360,000 tested, 0.064% active. activity, % at 10 µM. Y. pestis Topo-I cleavage product accumulation, plate reader; in the data active means activity above about 50%, passing the limit was not always enough
Starred values were filed as active, the others as inactive; · = no result given; + = active, no number. Only some compounds are listed: those with a hit (about 0.9% of all), similar ones and a draw of the others.

SMILES	3CLpro inhibitor	MazF activator	SSB-PriA inh	Y pestis TopoI
O=c1cc(-c2ccccc2)nc2n1CCCN2	·	·	-8	·
Oc1ccccc1C(Nc1nccs1)c1ccc2cccnc2c1O (configuration not stated)	5	-1	66*	-1
COc1ccc(C)cc1Nc1n[n+](-c2ccccc2)c(-c2ccc(NC(C)=O)cc2)s1	4	-7	47*	-9
N#Cc1nc(Cc2ccccc2)oc1N1CCC(C(N)=O)CC1	-6	5	-8	2
COc1cccc(C2=CC(c3ccc(N(C)C)cc3)n3nnnc3N2)c1 (configuration not stated)	1	182*	6	12
O=C(Cn1cccn1)Nc1ccccc1Cc1nc(-c2ccco2)no1	·	·	-11	·
Cc1cc(C)nc(NS(=O)(=O)c2ccc(NC(=O)c3sc4nc5c(cc4c3N)CCCC5)cc2)n1	·	·	-17	·
Cc1ccccc1CSc1nccn1-c1ccccc1	2	2	49*	17
CCCCCCNc1c([N+](=O)[O-])cc(C)cc1[N+](=O)[O-]	-5	-19	60*	16
COc1ccc(Br)c(C(=O)NCCc2nc(C)cc(C(F)(F)F)n2)c1	·	·	-13	·
COC(=O)c1ccc(CC(C(=O)c2ccccc2)N(C)C)cc1 (configuration not stated)	-4	53*	-7	3
Brc1ccc(C=Nc2ccc(Nc3ccccc3)cc2)s1	1	-3	88*	-10
Cc1cc(SCC(=O)c2cccs2)nc2c(C)cccc12	-1	-11	2	3
O=S(=O)(NCC(O)(c1cccs1)C1CC1)c1ccc2c(c1)OCCO2 (configuration not stated)	·	·	-1	·
COc1ccc(NC(C)C(=O)NN=Cc2ccccc2OCc2ccc(Br)cc2)cc1 (configuration not stated)	·	·	6	·
Cc1nc(C)c(C(=O)N2CC(n3cc(-c4ccccc4)nn3)C2)s1	·	·	-6	·
CN(C)c1ccnc(C(=O)O)c1	2	0	-19	-2
CN1C(=O)N(CC(=O)Nc2nc(-c3ccccn3)cs2)C(=O)C12CCCCC2	·	·	101*	·
NCCc1nc(-c2ccccn2)no1	·	·	-9	·
COc1ccccc1NC(=O)c1ccc(C(=O)Nc2ccccc2OC)nc1	-1	53*	3	-14
Cc1ccc(C(=O)Nc2nc(-c3ccccn3)cs2)cc1-n1cccc1	·	·	103*	·
Cc1ccc(CNC(=O)CN2C(=O)COc3ccc(C)cc32)cc1	4	9	39*	9
Clc1cc2c(c3ncccc13)OCN(CCC1=CCCCC1)C2	·	·	95*	·
CCCN1CCCc2cc(CCNC(=O)c3cccc(OC)c3OC)ccc21	·	·	24	·
CSc1ccccc1NC(=O)c1cc2n(n1)CCCO2	·	·	1	·
SMILES	3CLpro inhibitor	MazF activator	SSB-PriA inh	Y pestis TopoI
Cc1cc(C(=O)CN2C(=O)c3ccccc3C2=O)c(C)n1Cc1cccs1	4	68*	11	-5
Nc1c(C(=O)Nc2ccc(S(=O)(=O)N3CCCC3)cc2)sc2nc3cc4c(cc3cc12)CCC4	1	57*	1	0
COc1cccc(C=NN2C(=O)CSC2=S)c1O	·	·	93	·
O=C(Nc1nc(-c2ccccn2)cs1)c1cc(-c2ccco2)[nH]n1	·	·	66*	·
O=C(CSc1nnc(-c2ccccn2)n1Cc1ccco1)c1ccccc1	-1	2	-15	29
Cn1ccc(C(=O)N(CCN2CCOCC2)c2nc3ccccc3s2)n1	·	·	-2	·
CCOc1ccc2nc(NC(=O)c3coc(NC(=O)c4ccsc4)n3)sc2c1	·	·	-4	·
Nc1c(C(=O)Nc2nccs2)sc2nc(-c3cccs3)cc(C(F)(F)F)c12	0	115*	-24	-5
O=C(Nc1ccc(S(=O)(=O)NCc2ccccc2)cc1)c1ccccc1[N+](=O)[O-]	3	116*	-5	1
CCOc1ccc(N)c([N+](=O)[O-])c1	·	·	39*	·
Cc1cc(NC(=O)CN2C(=O)CCC2=O)n(-c2nc3ccccc3s2)n1	·	·	-11	·
C=CCn1c(=C(C#N)c2nc3ccccc3n2C)sc(=Cc2cc(OC)c(OC)c(OC)c2)c1=O	·	·	-7	·
COc1ccc(OC)c(Nc2nc(CC(=O)NCCC3=CCCCC3)cs2)c1	·	·	22*	·
CCOc1cc(-c2nnc(NC(=O)c3cccc(C(F)(F)F)c3)o2)cc(OCC)c1OCC	·	·	2	·
